Test results reported in PubChem BioAssay (EPA / NIEHS).
Records with an inconclusive call do not appear. Activity calls are given as the source filed them. Rule for the calls: active = hit-call score of the fitted dose curve at least 0.9, where 1 is the maximum; inconclusive = response in the unintended direction; inactive = score below 0.9.

Each compound was assayed on xenobiotic metabolism (CYP1A2), CYP1A2 (gene 1544) (assay: CLD_CYP1A2_6hr: CellzDirect (CLD) Gene Expression Assay for xenobiotic metabolism (CYP1A2) at 6 hours (AID 2283663);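 for AC50: potency is for induction meaning a rise in mRNA above DMSO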).
Procedure: CLD_6hr is a cell-based, multiplexed-readout assay that uses hepatocyte, a human liver primary cell, with measurements taken at 6 hours after chemical dosing in a 96-well plate.CLD_CYP1A2_6hr is one of 16 assay component(s) measured or calculated from the CLD_6hr assay. It is designed to make measurements of mRNA induction, a form of inducible reporter, as detected with chemiluminescence signals by Quantitative Nuclease Protection Assay (qNPA) technology.Data from the assay component CLD_CYP1A2_6hr was analyzed at the endpoint, CLD_CYP1A2_6hr, in the positive analysis fitting direction relative to DMSO as the negative control and baseline of activity. Using a type of inducible reporter, gain-of-signal activity can be used to understand changes in the reporter gene as they relate to the gene CYP1A2. Furthermore, this assay endpoint can be referred to as a primary readout. To generalize the intended target to other relatable targets, this assay endpoint is annotated to the cyp intended target family, where subfamily is xenobiotic metabolism.
Human hepatocyte cultures were treated daily for two consecutive days with fresh dosing solutions containing appropriate concentrations of the 320 ToxCast chemicals (chemical identities were blinded to CellzDirect and other ToxCast collaborators), vehicle control (0.2% DMSO), and positive control inducers as summarized in Table 1. Due to the large number of treatment groups and chemicals examined, the ToxCast chemicals were divided into two groups (spanning two independent cultures of hepatocytes from separate donor preparations (Hu778: ToxCast plates 1 and 2; Hu776: ToxCast plates 3 and 4). Each preparation of human hepatocyte cultures was treated with respective vehicle control, medium only control, set of six positive controls/reference chemicals for the five hepatic receptor pathways, and a subset of eight of the ToxCast chemicals (indoxacarb, pyrithiobac-sodium, norflurazon, cyhalofop-butyl, methomyl, thiram, acetochlor, and propiconazole). These replicate data, coupled with internal replicates designed within the blinded ToxCast chemical library, provided additional data to evaluate interindividual differences between hepatocyte preparations and their potential impact on chemical profiles.Cell morphology and integrity were evaluated using phase-contrast microscopy as an indicator of hepatocyte cell health (Tyson & Green, 1987). Cultures for each treatment group (i.e., media, vehicle [0.2% DMSO], positive control inducers [multiple concentrations], and the ToxCast chemicals [multiple concentrations]) were observed and cell morphology was assessed relative to vehicle control cultures at each harvest time point (0, 6, 24, or 48 h). […] Images were evaluated at the conclusion of the study to assess changes in cell integrity and account for the effects of chemical exposure on uncharacteristic changes in concentration-dependent gene expression profiles. The results from these determinations of apparent cytotoxicity were annotated (yes/no) alongside the corresponding qNPA data for reference.At the conclusion of each treatment period, hepatocyte cultures (96-well) were washed with 1 volume of HBSS, lysed by addition of 25 ul ArrayPlate lysis buffer (HTG, Tucson, AZ), and 70 ul/well of Denaturation Oil, denatured by incubation at 95C for 10 min, and frozen at approximately -70C until analysis by nuclease protection assay (qNPA) (Roberts et al., 2007). For qNPA analysis, cell lysates were thawed at 50C for approximately 30 min, qNPA probes were added, and samples were incubated at 95C for 10 min to begin the detection process by denaturing the target RNA, dissociating the duplexes and secondary structure hybridization. At the conclusion of the hybridization period, S1 nuclease reagent was added to each sample to digest all nonprotected nucleotides at 50C for 60-90 min. […]
In the case of CNc1cnn(-c2cccc(C(F)(F)F)c2)c(=O)c1Cl, the AC50 is reported as 38.7 µM (active). In the case of O=c1ccc(=O)[nH][nH]1, the outcome is reported as “inactive”. In the case of CN(C)[C@@H]1C(=O)C(C(N)=O)=C(O)[C@@]2(O)C(=O)C3=C(O)c4c(O)cccc4[C@@](C)(O)[C@H]3[C@H](O)[C@@H]12, the outcome is reported as “inactive”. In the case of CNC(=O)Oc1cccc2c1OC(C)(C)O2, the AC50 is reported as 3.97 µM (active). In the case of CCOP(=S)(Oc1cnc(C(C)(C)C)nc1)OC(C)C (stereo not given), the outcome is reported as “inactive”. Cc1ccn2nc(S(=O)(=O)Nc3c(F)cccc3F)nc2n1 was tested, and the outcome was “inactive”. Cc1nn(-c2cc(NS(C)(=O)=O)c(Cl)cc2Cl)c(=O)n1C(F)F was tested, and the outcome was “inactive”. With CC(C)[C@H](C(=O)O[C@H](C#N)c1cccc(Oc2ccccc2)c1)c1ccc(Cl)cc1 the outcome was “inactive”. For CSc1nnc(C(C)(C)C)c(=O)n1N, the outcome was “inactive”. In the case of CN(C)C(=O)Nc1cccc(C(F)(F)F)c1, the outcome is reported as “inactive”. With CC(Oc1cccc(Cl)c1)C(=O)O (stereo not given) the outcome was “inactive”. COc1cccc(C(=O)NN(C(=O)c2cc(C)cc(C)c2)C(C)(C)C)c1C was tested, and the outcome was “inactive”. In the case of CC(C1CC1)C(O)(Cn1cncn1)c1ccc(Cl)cc1 (stereo not given), the AC50 is reported as 0.00638 µM (active). In the case of CCOP(=O)(OCC)Oc1cc(C)nc(C(C)C)n1, the outcome is reported as “inactive”. With CCCSP(=O)(OCC)SCCC the outcome was “inactive”. For CC(C)N(C(=O)SCC(Cl)=C(Cl)Cl)C(C)C, the outcome was “inactive”. In the case of COP(=O)(OC)SCn1c(=O)oc2cc(Cl)cnc21, the outcome is reported as “inactive”. Cc1cc(C2CC2)nc(Nc2ccccc2)n1 was tested, and the AC50 was 1.99 µM (active). For FC(F)C(F)(F)OCC(Cn1cncn1)c1ccc(Cl)cc1Cl (stereo not given), the AC50 was 2.45 µM (active). C#CCC1=C(C)C(OC(=O)C2C(C=C(C)C)C2(C)C)CC1=O (stereo not given) was tested, and the outcome was “inactive”. For CCCCN(CC)c1c([N+](=O)[O-])cc(C(F)(F)F)cc1[N+](=O)[O-], the outcome was “inactive”. For CC1=NNC(=O)N(/N=C/c2cccnc2)C1, the outcome was “inactive”. For CCCCSP(=O)(SCCCC)SCCCC, the AC50 was 2.96 µM (active). With CCC(CC)Nc1c([N+](=O)[O-])cc(C)c(C)c1[N+](=O)[O-] the outcome was “inactive”. CC(COc1ccc(Oc2ccccc2)cc1)Oc1ccccn1 (stereo not given) was tested, and the outcome was “inactive”. In the case of CCCOCC(=Nc1ccc(Cl)cc1C(F)(F)F)n1ccnc1, the AC50 is reported as 1.89 µM (active). CN(C)NC(=O)CCC(=O)O was tested, and the outcome was “inactive”. N#CSCSC#N was tested, and the outcome was “inactive”. For CCOC(=O)COc1cc(-c2nn(C)c(OC(F)F)c2Cl)c(F)cc1Cl, the outcome was “inactive”. With CCCCOC(=O)[C@@H](C)Oc1ccc(Oc2ccc(C#N)cc2F)cc1 the outcome was “inactive”. CSc1nc(NC(C)C)nc(NC(C)C)n1 was tested, and the outcome was “inactive”. In the case of CCOC(=O)CC(SP(=O)(OC)OC)C(=O)OCC (stereo not given), the outcome is reported as “inactive”. COP(=O)(NC(C)=O)SC (stereo not given) was tested, and the outcome was “inactive”. In the case of CCC(=O)Nc1ccc(Cl)c(Cl)c1, the AC50 is reported as 8.75 µM (active). With CCNc1nc(Cl)nc(NC(C)(C)C#N)n1 the outcome was “inactive”. With CC[C@H](C)[C@H]1O[C@]2(C=C[C@@H]1C)C[C@@H]1C[C@@H](C/C=C(\C)[C@@H](O[C@H]3C[C@H](OC)[C@@H](O[C@H]4C[C@H](OC)[C@@H](NC)[C@H](C)O4)[C@H](C)O3)[C@@H](C)/C=C/C=C3\CO[C@@H]4[C@H](O)C(C)=C[C@@H](C(=O)O1)[C@]34O)O2 the AC50 was 10.5 µM (active). CCOP(=S)(OCC)OC(Cl)C(Cl)(Cl)Cl (stereo not given) was tested, and the outcome was “inactive”. In the case of CCOP(=S)(OCC)Oc1cc(C)nc(C(C)C)n1, the AC50 is reported as 0.589 µM (active). In the case of CNC(=O)ON=C(C)SC, the outcome is reported as “inactive”. With CSC1=N[C@@](C)(c2ccccc2)C(=O)N1Nc1ccccc1 the outcome was “inactive”.
